# In article PMC7862700, “An all-to-all approach to the identification of sequence-specific readers for epigenetic DNA modifications on cytosine”:
# What was measured:
# Assay in all cases: DAPPL (digital affinity profiling via proximity ligation, sequencing); 10 mM Tris-HCl pH 7.5, 50 mM NaCl, 1 mM DTT, 4% glycerol, room temperature, 30 min; GST-TFs on glutathione beads, 16-mer random dsDNA library, 0.1% formaldehyde crosslink after washing; high values mean tight binding
# FLI1 = molecular target: T1, FLI1 (Homo sapiens, UniProt Q01543 1-452); conditions: protein: recombinant; tags: N-terminal GST; dsDNA, one strand shown
# T1 sequence: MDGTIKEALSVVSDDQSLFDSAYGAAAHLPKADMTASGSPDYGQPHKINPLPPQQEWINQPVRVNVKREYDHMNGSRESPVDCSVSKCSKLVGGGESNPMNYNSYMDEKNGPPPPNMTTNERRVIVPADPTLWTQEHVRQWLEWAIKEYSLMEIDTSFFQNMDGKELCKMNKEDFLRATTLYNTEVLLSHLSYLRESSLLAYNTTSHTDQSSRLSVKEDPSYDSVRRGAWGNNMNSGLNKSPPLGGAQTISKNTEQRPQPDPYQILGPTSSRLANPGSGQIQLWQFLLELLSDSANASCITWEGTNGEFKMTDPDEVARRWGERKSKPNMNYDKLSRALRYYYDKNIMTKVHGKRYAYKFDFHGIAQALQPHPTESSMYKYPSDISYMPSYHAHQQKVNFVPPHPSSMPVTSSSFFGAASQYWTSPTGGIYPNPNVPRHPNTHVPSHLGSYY
# In short: (§1)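 Pools of DNA-barcoded human transcription factors, expressed in yeast as GST fusions on glutathione beads and combined with a tag-only sample, were incubated with 200 nmole of a 16-mer random double-stranded DNA library. Incubation took 30 min at room temperature in Tris/NaCl/DTT/glycerol buffer and was followed by washing, 0.1% formaldehyde crosslinking, proximity ligation (BsaI/T4 ligase, 1 h, 37 °C), PCR amplification and sequencing on an Illumina NextSeq500. Binding signal is the ratio of a hexamer's read frequency for a factor to its frequency for the tag-only sample.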
# ELK1 = molecular target: T2, ELK1 (Homo sapiens, UniProt P19419 1-428); conditions: protein: recombinant; tags: N-terminal GST; dsDNA, one strand shown
# T2 sequence: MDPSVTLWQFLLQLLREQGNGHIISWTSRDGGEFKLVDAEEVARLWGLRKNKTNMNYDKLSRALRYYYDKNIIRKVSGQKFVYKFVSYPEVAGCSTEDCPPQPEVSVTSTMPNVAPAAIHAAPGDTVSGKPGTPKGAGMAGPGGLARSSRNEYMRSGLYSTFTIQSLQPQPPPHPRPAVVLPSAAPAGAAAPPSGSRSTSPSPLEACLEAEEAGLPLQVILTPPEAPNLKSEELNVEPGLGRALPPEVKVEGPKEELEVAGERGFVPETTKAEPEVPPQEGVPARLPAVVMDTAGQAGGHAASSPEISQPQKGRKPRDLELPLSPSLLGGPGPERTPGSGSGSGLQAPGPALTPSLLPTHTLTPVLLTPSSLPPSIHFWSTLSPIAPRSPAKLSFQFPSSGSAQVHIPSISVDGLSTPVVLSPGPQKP
# In short: as §1
# GABPA = molecular target: T3, GABPA (Homo sapiens, UniProt Q06546 1-454); conditions: protein: recombinant; tags: N-terminal GST; dsDNA, one strand shown
# T3 sequence: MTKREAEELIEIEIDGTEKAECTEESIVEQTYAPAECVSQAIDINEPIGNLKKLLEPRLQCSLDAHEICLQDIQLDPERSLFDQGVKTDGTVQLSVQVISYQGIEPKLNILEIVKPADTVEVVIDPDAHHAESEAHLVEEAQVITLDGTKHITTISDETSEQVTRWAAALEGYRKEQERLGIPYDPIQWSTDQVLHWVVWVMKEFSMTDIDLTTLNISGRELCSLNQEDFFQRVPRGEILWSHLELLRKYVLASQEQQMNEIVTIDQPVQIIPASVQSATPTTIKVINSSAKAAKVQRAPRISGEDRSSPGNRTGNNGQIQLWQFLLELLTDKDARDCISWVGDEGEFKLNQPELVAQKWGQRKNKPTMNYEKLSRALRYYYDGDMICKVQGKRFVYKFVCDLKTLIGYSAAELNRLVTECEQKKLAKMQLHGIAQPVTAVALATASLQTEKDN
# In short: as §1
# ERG = molecular target: T4, ERG (Homo sapiens, UniProt P11308 1-479); conditions: protein: recombinant; tags: N-terminal GST; dsDNA, one strand shown
# T4 sequence: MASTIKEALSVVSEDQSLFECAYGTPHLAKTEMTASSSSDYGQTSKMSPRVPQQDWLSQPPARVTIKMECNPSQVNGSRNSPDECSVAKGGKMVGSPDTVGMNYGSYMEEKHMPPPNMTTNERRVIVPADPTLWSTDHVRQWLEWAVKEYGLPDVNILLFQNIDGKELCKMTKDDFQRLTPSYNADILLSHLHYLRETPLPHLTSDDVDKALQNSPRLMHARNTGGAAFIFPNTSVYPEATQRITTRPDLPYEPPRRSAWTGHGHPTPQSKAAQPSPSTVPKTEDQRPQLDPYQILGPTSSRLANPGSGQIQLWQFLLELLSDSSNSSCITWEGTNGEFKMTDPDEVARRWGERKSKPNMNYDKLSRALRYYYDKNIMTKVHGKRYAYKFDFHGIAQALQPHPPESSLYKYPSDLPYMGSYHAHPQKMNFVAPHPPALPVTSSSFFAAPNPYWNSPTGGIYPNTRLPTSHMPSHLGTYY
# In short: as §1
# ELF1 = ELF1 (Homo sapiens, UniProt P32519 1-619); conditions: protein: recombinant; tags: N-terminal GST; dsDNA, one strand shown
# In short: as §1
# EHF = molecular target: T5, EHF (Homo sapiens, UniProt Q9NZC4 1-300); conditions: protein: recombinant; tags: N-terminal GST; dsDNA, one strand shown
# T5 sequence: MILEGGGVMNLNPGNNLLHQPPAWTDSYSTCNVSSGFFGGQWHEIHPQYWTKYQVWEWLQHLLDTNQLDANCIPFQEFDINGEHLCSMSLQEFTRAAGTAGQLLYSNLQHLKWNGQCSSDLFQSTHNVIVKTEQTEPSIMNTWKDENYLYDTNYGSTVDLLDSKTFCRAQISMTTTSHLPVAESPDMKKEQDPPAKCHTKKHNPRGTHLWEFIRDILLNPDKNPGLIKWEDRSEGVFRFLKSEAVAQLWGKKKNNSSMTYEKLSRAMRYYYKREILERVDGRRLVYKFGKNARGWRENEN
# In short: as §1
# SPI1 = SPI1 (Homo sapiens, UniProt P17947 1-270); conditions: protein: recombinant; tags: N-terminal GST; dsDNA, one strand shown
# In short: as §1
# SPIB = SPIB (Homo sapiens, UniProt Q01892 1-262); conditions: protein: recombinant; tags: N-terminal GST; dsDNA, one strand shown
# In short: as §1
# ELK3 = molecular target: T6, ELK3 (Homo sapiens, UniProt P41970 1-407); conditions: protein: recombinant; tags: N-terminal GST; dsDNA, one strand shown
# T6 sequence: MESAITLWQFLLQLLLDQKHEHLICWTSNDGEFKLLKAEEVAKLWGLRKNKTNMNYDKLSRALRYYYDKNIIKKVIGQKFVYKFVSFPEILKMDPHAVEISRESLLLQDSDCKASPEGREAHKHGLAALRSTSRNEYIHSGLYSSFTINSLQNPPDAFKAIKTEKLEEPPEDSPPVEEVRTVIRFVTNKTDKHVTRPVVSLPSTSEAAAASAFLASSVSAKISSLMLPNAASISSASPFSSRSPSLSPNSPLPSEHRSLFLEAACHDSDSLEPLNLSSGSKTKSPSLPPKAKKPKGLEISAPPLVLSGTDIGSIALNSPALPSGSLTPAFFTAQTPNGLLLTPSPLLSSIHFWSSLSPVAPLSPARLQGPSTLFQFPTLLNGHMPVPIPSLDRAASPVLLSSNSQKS
# In short: as §1
# FEV = molecular target: T7, FEV (Homo sapiens, UniProt Q99581 1-238); conditions: protein: recombinant; tags: N-terminal GST; dsDNA, one strand shown
# T7 sequence: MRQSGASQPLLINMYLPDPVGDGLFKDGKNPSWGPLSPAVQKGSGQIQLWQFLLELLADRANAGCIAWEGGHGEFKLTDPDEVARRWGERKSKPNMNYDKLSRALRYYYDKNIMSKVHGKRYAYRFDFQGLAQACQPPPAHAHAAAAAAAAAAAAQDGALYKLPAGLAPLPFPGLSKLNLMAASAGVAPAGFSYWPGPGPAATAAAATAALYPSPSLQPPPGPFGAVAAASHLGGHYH
# In short: as §1
# ETV5 = ETV5 (Homo sapiens, UniProt P41161 1-510); conditions: protein: recombinant; tags: N-terminal GST; dsDNA, one strand shown
# In short: as §1
# HSF1 = HSF1 (Homo sapiens, UniProt Q00613 1-529); conditions: protein: recombinant; tags: N-terminal GST; chain copies: 3; dsDNA, one strand shown
# In short: as §1
# SPIC = molecular target: T8, SPIC (Homo sapiens, UniProt Q8N5J4 1-248); conditions: protein: recombinant; tags: N-terminal GST; dsDNA, one strand shown
# T8 sequence: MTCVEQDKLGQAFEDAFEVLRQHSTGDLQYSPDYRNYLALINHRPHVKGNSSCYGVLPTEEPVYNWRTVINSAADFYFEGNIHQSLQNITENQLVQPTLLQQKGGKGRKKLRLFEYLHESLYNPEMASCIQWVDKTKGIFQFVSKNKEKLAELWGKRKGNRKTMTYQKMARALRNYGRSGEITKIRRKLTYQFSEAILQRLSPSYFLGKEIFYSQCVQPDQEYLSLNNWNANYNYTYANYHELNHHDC
# In short: as §1
# ELF4 = ELF4 (Homo sapiens, UniProt Q99607 1-663); conditions: protein: recombinant; tags: N-terminal GST; dsDNA, one strand shown
# In short: as §1
# ELK4 = molecular target: T9, ELK4 (Homo sapiens, UniProt P28324-2 1-405); conditions: protein: recombinant; tags: N-terminal GST; dsDNA, one strand shown
# T9 sequence: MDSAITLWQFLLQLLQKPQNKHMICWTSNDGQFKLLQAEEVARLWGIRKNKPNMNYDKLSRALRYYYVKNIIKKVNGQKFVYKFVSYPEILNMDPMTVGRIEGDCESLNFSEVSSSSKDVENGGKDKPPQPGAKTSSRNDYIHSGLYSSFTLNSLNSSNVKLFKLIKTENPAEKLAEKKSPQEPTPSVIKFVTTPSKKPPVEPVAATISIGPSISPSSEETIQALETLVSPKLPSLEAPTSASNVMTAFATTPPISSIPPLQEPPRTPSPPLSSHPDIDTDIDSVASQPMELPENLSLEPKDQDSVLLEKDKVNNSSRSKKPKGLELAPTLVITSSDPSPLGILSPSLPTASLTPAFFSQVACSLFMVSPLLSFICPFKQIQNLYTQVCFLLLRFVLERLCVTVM
# In short: as §1
# ETV2 = molecular target: T10, ETV2 (Homo sapiens, UniProt O00321 1-342); conditions: protein: recombinant; tags: N-terminal GST; dsDNA, one strand shown
# T10 sequence: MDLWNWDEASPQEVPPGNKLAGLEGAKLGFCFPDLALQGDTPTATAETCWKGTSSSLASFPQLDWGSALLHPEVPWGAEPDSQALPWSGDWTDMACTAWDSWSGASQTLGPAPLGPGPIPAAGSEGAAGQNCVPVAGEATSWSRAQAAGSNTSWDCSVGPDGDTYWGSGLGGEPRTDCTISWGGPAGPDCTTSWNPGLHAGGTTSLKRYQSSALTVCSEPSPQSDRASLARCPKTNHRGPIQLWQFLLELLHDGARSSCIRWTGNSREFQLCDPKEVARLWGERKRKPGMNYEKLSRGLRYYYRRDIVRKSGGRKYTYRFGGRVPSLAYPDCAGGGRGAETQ
# In short: as §1
# ELF3 = molecular target: T11, ELF3 (Homo sapiens, UniProt P78545 1-371); conditions: protein: recombinant; tags: N-terminal GST; dsDNA, one strand shown
# T11 sequence: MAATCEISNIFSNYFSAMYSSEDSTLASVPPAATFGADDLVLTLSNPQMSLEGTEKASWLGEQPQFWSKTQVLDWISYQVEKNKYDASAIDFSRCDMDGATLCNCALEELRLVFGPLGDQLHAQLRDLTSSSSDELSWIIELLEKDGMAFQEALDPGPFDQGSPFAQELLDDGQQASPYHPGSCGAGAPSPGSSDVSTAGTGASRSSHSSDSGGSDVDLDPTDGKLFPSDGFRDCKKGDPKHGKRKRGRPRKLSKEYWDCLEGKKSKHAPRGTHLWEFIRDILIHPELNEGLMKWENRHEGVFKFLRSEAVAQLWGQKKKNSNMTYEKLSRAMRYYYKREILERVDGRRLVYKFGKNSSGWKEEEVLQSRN
# In short: as §1
# CRX = CRX (Homo sapiens, UniProt O43186 1-299); conditions: protein: recombinant; tags: N-terminal GST; dsDNA, one strand shown
# In short: as §1
# ETV1 = ETV1 (Homo sapiens, UniProt P50549 1-477); conditions: protein: recombinant; tags: N-terminal GST; dsDNA, one strand shown
# In short: as §1
# Chain of ELF1 (P32519 whole entry): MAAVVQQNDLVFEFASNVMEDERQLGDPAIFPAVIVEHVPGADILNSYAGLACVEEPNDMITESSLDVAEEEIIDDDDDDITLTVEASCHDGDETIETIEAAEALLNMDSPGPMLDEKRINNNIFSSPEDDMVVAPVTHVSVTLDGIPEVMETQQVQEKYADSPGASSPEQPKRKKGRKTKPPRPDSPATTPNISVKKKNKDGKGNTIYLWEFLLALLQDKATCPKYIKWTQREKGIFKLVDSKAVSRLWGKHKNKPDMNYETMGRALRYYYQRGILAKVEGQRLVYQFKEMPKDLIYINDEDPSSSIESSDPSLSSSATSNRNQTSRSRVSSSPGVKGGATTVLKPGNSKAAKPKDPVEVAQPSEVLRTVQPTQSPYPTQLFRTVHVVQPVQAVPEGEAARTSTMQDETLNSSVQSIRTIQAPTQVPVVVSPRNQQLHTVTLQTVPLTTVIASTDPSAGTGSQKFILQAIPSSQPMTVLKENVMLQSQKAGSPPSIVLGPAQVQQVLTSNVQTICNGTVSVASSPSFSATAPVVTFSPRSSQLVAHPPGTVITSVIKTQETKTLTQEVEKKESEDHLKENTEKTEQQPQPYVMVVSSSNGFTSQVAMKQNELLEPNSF
# Chain of SPIB (Q01892 whole entry): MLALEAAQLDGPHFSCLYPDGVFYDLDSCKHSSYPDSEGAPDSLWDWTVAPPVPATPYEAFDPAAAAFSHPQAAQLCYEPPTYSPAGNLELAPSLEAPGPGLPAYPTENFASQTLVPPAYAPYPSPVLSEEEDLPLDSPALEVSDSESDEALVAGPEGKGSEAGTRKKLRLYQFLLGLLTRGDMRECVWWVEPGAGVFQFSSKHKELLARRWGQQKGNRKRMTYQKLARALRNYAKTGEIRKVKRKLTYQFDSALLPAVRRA
# Chain of CRX (O43186 whole entry): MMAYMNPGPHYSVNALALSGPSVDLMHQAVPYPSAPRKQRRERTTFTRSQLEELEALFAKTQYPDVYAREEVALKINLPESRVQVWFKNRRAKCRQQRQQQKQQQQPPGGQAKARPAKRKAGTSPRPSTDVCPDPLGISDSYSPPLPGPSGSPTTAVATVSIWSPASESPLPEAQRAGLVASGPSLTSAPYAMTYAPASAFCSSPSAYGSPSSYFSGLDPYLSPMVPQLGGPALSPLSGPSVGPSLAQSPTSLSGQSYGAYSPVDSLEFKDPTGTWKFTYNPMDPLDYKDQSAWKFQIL
# Chain of ELF4 (Q99607 whole entry): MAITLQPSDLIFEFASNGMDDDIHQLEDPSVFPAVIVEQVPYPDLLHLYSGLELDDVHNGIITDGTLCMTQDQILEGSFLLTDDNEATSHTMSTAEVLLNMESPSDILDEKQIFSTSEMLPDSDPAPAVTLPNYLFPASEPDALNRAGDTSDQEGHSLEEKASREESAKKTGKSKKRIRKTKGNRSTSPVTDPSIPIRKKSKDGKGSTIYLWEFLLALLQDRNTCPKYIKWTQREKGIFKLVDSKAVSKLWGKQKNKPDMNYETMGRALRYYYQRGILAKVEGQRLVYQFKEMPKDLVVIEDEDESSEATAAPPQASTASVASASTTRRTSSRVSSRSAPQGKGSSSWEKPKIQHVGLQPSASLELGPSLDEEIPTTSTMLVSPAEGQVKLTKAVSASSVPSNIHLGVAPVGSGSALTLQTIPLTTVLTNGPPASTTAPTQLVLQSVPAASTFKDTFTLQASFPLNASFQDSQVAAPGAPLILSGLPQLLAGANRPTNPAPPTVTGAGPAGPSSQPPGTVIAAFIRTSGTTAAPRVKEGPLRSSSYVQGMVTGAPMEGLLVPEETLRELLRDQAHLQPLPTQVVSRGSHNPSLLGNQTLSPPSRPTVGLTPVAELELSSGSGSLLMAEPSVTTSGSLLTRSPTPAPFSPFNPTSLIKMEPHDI
# Chain of ETV1 (P50549 whole entry): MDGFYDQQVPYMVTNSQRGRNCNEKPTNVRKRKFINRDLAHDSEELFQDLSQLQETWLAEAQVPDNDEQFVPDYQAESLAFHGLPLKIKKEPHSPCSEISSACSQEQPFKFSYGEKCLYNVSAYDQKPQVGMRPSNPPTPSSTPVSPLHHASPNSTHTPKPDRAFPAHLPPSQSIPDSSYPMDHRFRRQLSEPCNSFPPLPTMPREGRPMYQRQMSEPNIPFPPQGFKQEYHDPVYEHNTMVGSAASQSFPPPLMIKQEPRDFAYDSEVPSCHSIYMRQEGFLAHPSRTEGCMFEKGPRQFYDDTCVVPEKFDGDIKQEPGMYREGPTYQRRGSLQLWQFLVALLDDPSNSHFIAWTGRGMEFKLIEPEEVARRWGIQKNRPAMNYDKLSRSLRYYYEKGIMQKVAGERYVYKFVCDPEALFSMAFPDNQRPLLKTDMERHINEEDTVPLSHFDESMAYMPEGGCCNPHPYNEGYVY
# Chain of ETV5 (P41161 whole entry): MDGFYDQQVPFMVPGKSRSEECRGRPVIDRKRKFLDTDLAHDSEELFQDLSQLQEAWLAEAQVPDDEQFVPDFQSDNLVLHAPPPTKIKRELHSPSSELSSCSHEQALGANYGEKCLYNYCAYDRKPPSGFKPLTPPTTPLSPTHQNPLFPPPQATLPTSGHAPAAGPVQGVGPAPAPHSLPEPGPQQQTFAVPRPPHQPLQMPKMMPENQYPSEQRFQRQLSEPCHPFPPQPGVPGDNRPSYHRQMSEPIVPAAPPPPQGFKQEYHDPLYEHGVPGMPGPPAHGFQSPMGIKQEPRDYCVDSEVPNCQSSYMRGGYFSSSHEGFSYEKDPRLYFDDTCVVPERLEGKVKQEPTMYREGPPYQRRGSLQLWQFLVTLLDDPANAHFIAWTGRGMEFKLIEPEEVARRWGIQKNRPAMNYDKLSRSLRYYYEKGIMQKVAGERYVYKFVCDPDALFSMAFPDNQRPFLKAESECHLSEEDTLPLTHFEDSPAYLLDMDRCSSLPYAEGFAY
# Chain of HSF1 (Q00613 whole entry): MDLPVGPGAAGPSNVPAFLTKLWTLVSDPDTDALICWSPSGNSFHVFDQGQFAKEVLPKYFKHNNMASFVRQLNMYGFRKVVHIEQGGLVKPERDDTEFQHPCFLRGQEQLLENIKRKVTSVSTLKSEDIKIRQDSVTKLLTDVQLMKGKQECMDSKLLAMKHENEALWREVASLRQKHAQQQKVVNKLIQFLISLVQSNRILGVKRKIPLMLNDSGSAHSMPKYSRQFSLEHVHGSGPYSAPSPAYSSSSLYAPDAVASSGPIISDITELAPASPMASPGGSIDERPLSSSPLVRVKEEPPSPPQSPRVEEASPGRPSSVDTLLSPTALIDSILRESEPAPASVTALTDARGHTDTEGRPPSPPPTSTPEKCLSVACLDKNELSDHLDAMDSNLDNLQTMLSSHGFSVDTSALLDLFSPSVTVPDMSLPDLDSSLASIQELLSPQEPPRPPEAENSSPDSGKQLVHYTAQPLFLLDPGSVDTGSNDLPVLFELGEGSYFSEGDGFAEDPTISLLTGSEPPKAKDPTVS
sequence,measurement,setting,value
ATTTCT,binding signal,FLI1,"1.45 fold enrichment (6-mer frequency, TF over GST control)"
same,binding signal,ELK1,"1.51 fold enrichment (6-mer frequency, TF over GST control)"
same,binding signal,GABPA,"1.51 fold enrichment (6-mer frequency, TF over GST control)"
same,binding signal,ERG,"1.5 fold enrichment (6-mer frequency, TF over GST control)"
same,binding signal,ELF1,"1.48 fold enrichment (6-mer frequency, TF over GST control)"
same,binding signal,EHF,"1.3 fold enrichment (6-mer frequency, TF over GST control)"
same,binding signal,SPI1,"1.47 fold enrichment (6-mer frequency, TF over GST control)"
same,binding signal,SPIB,"1.43 fold enrichment (6-mer frequency, TF over GST control)"
same,binding signal,ELK3,"1.32 fold enrichment (6-mer frequency, TF over GST control)"
same,binding signal,FEV,"1.43 fold enrichment (6-mer frequency, TF over GST control)"
same,binding signal,ETV5,"1.39 fold enrichment (6-mer frequency, TF over GST control)"
same,binding signal,HSF1,"2.3 fold enrichment (6-mer frequency, TF over GST control)"
same,binding signal,SPIC,"1.49 fold enrichment (6-mer frequency, TF over GST control)"
same,binding signal,ELF4,"1.4 fold enrichment (6-mer frequency, TF over GST control)"
same,binding signal,ELK4,"1.66 fold enrichment (6-mer frequency, TF over GST control)"
same,binding signal,ETV2,"1.4 fold enrichment (6-mer frequency, TF over GST control)"
same,binding signal,ELF3,"1.76 fold enrichment (6-mer frequency, TF over GST control)"
same,binding signal,CRX,"1.68 fold enrichment (6-mer frequency, TF over GST control)"
same,binding signal,ETV1,"1.51 fold enrichment (6-mer frequency, TF over GST control)"
